The source of these data is PubChem BioAssay AID1508601 (ICCB-Longwood Screening Facility, Harvard Medical School, 2020).

About 85 (1%) of roughly 5,700 compounds were called active. Rule as the data show it: active = p53-positive nuclei above about 36% (passing the limit was not always enough); inactive = the rest. The full list was thinned out, with actives kept by preference.

Assay [1] in a line: nuclear p53 accumulation, HPV+ cells – imaging, p53-positive nuclei imaging, 24 h, 48 h (AID 1508601). The following applies: 24/48 h.
Assay [2] has as its target Cellular tumor antigen p53 (Homo sapiens) (UniProt P04637). Described as above. Particulars: 24/48 h, stronger effect = higher value.
Where [3] appears, read: measured here: cell number at 24 h, Library stock concentration: 10 mM.
Setting [4] is: measured here: cell number at 48 h, Library stock concentration: 10 mM.
The mark [5] stands for this setting: Library stock concentration: 10 mM.
Where [6] appears, read: measured here: p53 positive nuclei at 24 h, Library stock concentration: 10 mM.
Setting [7] is: measured here: cell number at 24 h, Library stock concentration: 3.33 mM.
[8] abbreviates: measured here: cell number at 48 h, Library stock concentration: 3.33 mM.
[9] abbreviates: Library stock concentration: 3.33 mM.
[10] abbreviates: measured here: p53 positive nuclei at 24 h, Library stock concentration: 3.33 mM.

Sequence of Cellular tumor antigen p53 (Homo sapiens) (P04637 whole entry, looked up): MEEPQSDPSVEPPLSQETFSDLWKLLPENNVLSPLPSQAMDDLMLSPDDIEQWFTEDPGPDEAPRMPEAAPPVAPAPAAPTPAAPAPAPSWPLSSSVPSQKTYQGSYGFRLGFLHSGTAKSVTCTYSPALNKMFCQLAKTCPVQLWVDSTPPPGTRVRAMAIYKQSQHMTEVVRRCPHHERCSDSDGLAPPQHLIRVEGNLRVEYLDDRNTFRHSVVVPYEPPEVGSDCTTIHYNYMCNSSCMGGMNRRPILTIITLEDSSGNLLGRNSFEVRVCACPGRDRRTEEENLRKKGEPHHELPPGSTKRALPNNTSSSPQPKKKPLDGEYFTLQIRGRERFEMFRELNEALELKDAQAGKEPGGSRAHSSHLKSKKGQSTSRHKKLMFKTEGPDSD

For `COC(=O)C=CC(=O)N(O)CCCCNCc1ccc(COC(=O)Nc2cccc3ccccc23)cc1`, the nuclei count, normalised was found to be 119% in assay [1] (measured here: cell number at 24 h, Library stock concentration: 80 uM); 118% in assay [1] (measured here: cell number at 24 h, Library stock concentration: 400 uM); 116% in assay [1] (measured here: cell number at 24 h, Library stock concentration: 2 mM); 97.3% in assay [1] (setting [3]); 112% in assay [1] (measured here: cell number at 48 h, Library stock concentration: 80 uM); 113% in assay [1] (measured here: cell number at 48 h, Library stock concentration: 400 uM). Moreover, the nuclei count, normalised is 110% in assay [1] (measured here: cell number at 48 h, Library stock concentration: 2 mM) and 92.8% in assay [1] (setting [4]). For the same compound, the p53-positive nuclei, normalised in assay [2] (Library stock concentration: 80 uM) was -0.786% (inactive); in assay [2] (Library stock concentration: 400 uM), -0.552% (inactive); in assay [2] (Library stock concentration: 2 mM), -0.616% (inactive); in assay [2] (setting [5]) it was -0.57% (inactive); in assay [2] (measured here: p53 positive nuclei at 24 h, Library stock concentration: 80 uM), -0.122%; in assay [2] (measured here: p53 positive nuclei at 24 h, Library stock concentration: 400 uM), -0.0743%. The p53-positive nuclei, normalised in assay [2] (measured here: p53 positive nuclei at 24 h, Library stock concentration: 2 mM) was -0.0278%; in assay [2] (setting [6]), -0.0473%.

As to `CC(=O)OC1C(=O)[C@]2(C)C(O)CC3OC[C@@]3(OC(C)=O)C2C(OC(=O)c2ccccc2)[C@]2(O)CC(OC(=O)C(O)C(NC(=O)c3ccccc3)c3ccccc3)C(C)=C1C2(C)C` (stereo partly drawn), the nuclei count, normalised in assay [1] (measured here: cell number at 24 h, Library stock concentration: 500 nM) was determined as 124%; in assay [1] (measured here: cell number at 24 h, Library stock concentration: 1.5 uM), 89.9%; in assay [1] (measured here: cell number at 24 h, Library stock concentration: 4.6 uM) it was 58.2%; in assay [1] (measured here: cell number at 24 h, Library stock concentration: 13.7 uM), 49%; in assay [1] (measured here: cell number at 24 h, Library stock concentration: 41 uM) it was 47.4%; in assay [1] (measured here: cell number at 24 h, Library stock concentration: 123 uM), 43.5%. The nuclei count, normalised in assay [1] (measured here: cell number at 24 h, Library stock concentration: 370 uM) was 42%; in assay [1] (measured here: cell number at 24 h, Library stock concentration: 1.111 mM), 43.9%; in assay [1] (setting [7]) it was 33.4%; in assay [1] (measured here: cell number at 24 h, Library stock concentration: 3.333 mM), 39.5%; in assay [1] (setting [3]), 44%; in assay [1] (measured here: cell number at 48 h, Library stock concentration: 500 nM), 119%. The nuclei count, normalised in assay [1] (measured here: cell number at 48 h, Library stock concentration: 1.5 uM) amounted to 71.2%; in assay [1] (measured here: cell number at 48 h, Library stock concentration: 4.6 uM) it was 36.2%; in assay [1] (measured here: cell number at 48 h, Library stock concentration: 13.7 uM), 29.7%; in assay [1] (measured here: cell number at 48 h, Library stock concentration: 41 uM), 28.6%; in assay [1] (measured here: cell number at 48 h, Library stock concentration: 123 uM) it was 29.2%; in assay [1] (measured here: cell number at 48 h, Library stock concentration: 370 uM), 26.7%. Moreover, the nuclei count, normalised in assay [1] (measured here: cell number at 48 h, Library stock concentration: 1.111 mM) was 28.6%; in assay [1] (setting [8]), 27.2%; in assay [1] (measured here: cell number at 48 h, Library stock concentration: 3.333 mM), 26.4%; in assay [1] (setting [4]), 28.4%. Further, the p53-positive nuclei, normalised is 0.615% (inactive) in assay [2] (Library stock concentration: 500 nM); 7.83% (inactive) in assay [2] (Library stock concentration: 1.5 uM); 11.3% (inactive) in assay [2] (Library stock concentration: 4.6 uM); 5.37% (inactive) in assay [2] (Library stock concentration: 13.7 uM); 2.36% (inactive) in assay [2] (Library stock concentration: 41 uM); 1.56% (inactive) in assay [2] (Library stock concentration: 123 uM). The p53-positive nuclei, normalised was 0.755% (inactive) in assay [2] (Library stock concentration: 370 uM); 1.14% (inactive) in assay [2] (Library stock concentration: 1.111 mM); -0.197% (inactive) in assay [2] (setting [9]); 0.0812% (inactive) in assay [2] (Library stock concentration: 3.333 mM); 0.227% (inactive) in assay [2] (setting [5]); -0.0449% in assay [2] (measured here: p53 positive nuclei at 24 h, Library stock concentration: 500 nM). Besides, the p53-positive nuclei, normalised is 0.807% in assay [2] (measured here: p53 positive nuclei at 24 h, Library stock concentration: 1.5 uM); 1.13% in assay [2] (measured here: p53 positive nuclei at 24 h, Library stock concentration: 4.6 uM); -0.0184% in assay [2] (measured here: p53 positive nuclei at 24 h, Library stock concentration: 13.7 uM); 0.131% in assay [2] (measured here: p53 positive nuclei at 24 h, Library stock concentration: 41 uM); 0.31% in assay [2] (measured here: p53 positive nuclei at 24 h, Library stock concentration: 123 uM); 0.493% in assay [2] (measured here: p53 positive nuclei at 24 h, Library stock concentration: 370 uM). Moreover, the p53-positive nuclei, normalised is 0.16% in assay [2] (measured here: p53 positive nuclei at 24 h, Library stock concentration: 1.111 mM); -0.232% in assay [2] (setting [10]); 0.515% in assay [2] (measured here: p53 positive nuclei at 24 h, Library stock concentration: 3.333 mM); 0.00376% in assay [2] (setting [6]).

`Cc1[nH]c2ccccc2c1CCNC(=O)c1cccs1`: the results for the nuclei count, normalised in assay [1] (setting [7]) and in assay [1] (setting [8]) were 115% and 109%, respectively. Also, the results for the p53-positive nuclei, normalised in assay [2] (setting [9]) and in assay [2] (setting [10]) were -0.163% (inactive) and -0.341%, respectively.

As to `CN(C)Cc1ccc(S(=O)(=O)n2ccc(C=CC(=O)NO)c2)cc1`, the nuclei count, normalised in assay [1] (setting [7]) was 86.4%; in assay [1] (setting [8]), 84%. Moreover, the values for the p53-positive nuclei, normalised in assay [2] (setting [9]) and in assay [2] (setting [10]) were 2.58% (inactive) and 5%, respectively.
